# Unmarked numbers belong to inactive results. Records with an inconclusive call do not appear. Where a call stands in place of a potency, no number is given. Activity calls are given as the source filed them. Unless noted, the call rests on the fitted dose curve; in most records, active means well fitted curve in the direction sought with a large enough effect; inconclusive means small, poorly fitted or top-dose-only effect, or another doubt; inactive means no such curve, though single readings can be large; an effect the other way counts as inactive or inconclusive.
# How the values were obtained:
# [1] = qHTS for Inhibitors of Plasmodium falciparum (DD2) proliferation (AID 504314);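 further: parasite DNA measured by SYBR Green fluorescence after red cell lysis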
# Procedure, shortened: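 Fluorescence read-out (ex 485/em 535 nm) of SYBR Green-stained parasite DNA quantifies intraerythrocytic growth. Cultures at 0.3% parasitemia and 2.5% hematocrit were treated for 72 h; data normalized to DMSO and 0.29 uM artemisinin wells.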
# [2] = qHTS for Inhibitors of Plasmodium falciparum (7G8) proliferation (AID 504316); further: nearly all actives have a fitted effect of over 65% in size; further: potency means the concentration at half of the fitted maximal effect
# Procedure, shortened: (§1)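 Erythrocytes infected with P. falciparum line (0.3% parasitemia, 2.5% hematocrit final) incubated with compounds 72 h at 37 °C, 5% CO2; SYBR Green lysis buffer added, fluorescence read next day. Normalized to 0.29 uM artemisinin and DMSO.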
# [3] = qHTS for Inhibitors of Plasmodium falciparum (HB3) proliferation (AID 504318); further: nearly all actives have a fitted effect of over 60% in size; further: potency means the concentration at half of the fitted maximal effect
# Procedure, shortened: as §1
# [4] = qHTS for Inhibitors of Plasmodium falciparum (CP250) proliferation (AID 504320); further: potency means the concentration at half of the fitted maximal effect
# Procedure, shortened: as §1
# [5] = biological target: Atrial natriuretic peptide receptor 1 (Homo sapiens) (UniProt P16066); experiment: Natriuretic polypeptide receptor (hNpr1) antagonism - Pilot CMLD screen (AID 1347052; calls by dose curve;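 further: HEK293 cells with hNpr1 stimulated by hNppA peptide at 0.1 nM; cGMP level read as GloSensor luciferase luminescence after agonist stimulation; series mostly up to about 9.2 µM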)
# Atrial natriuretic peptide receptor 1 (Homo sapiens), sequence (P16066 whole entry, looked up): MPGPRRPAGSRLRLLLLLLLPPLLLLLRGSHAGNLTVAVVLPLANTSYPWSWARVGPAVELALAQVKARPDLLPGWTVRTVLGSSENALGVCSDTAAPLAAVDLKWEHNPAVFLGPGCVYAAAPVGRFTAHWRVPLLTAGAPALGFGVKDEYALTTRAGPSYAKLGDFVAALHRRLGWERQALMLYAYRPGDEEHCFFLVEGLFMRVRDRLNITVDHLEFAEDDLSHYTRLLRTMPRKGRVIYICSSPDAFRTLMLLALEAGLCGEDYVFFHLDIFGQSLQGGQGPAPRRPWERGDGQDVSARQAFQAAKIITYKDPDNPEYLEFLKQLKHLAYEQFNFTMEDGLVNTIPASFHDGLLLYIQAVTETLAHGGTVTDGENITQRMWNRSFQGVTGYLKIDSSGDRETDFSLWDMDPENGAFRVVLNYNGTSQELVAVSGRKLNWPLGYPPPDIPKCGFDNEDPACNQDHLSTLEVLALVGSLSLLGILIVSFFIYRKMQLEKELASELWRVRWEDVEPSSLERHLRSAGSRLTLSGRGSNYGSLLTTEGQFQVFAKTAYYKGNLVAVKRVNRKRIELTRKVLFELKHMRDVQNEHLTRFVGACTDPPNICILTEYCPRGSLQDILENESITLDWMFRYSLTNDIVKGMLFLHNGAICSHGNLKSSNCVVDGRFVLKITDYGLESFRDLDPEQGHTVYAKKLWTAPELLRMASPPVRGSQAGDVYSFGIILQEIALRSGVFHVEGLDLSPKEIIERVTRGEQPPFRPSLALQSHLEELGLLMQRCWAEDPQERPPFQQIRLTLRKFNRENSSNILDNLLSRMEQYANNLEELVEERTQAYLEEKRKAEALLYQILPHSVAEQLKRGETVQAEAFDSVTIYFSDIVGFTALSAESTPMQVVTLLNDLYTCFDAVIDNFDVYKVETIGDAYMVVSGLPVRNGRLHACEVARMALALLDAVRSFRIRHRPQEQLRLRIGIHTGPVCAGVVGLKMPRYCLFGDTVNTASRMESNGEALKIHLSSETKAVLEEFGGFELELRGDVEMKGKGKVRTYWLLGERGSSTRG
# [6] = biological target: Cytochrome P450 3A4 (Homo sapiens) (UniProt P08684); experiment: qHTS Assay for Activators of Cytochrome P450 3A4 (AID 885); further: nearly all actives have a fitted effect of over 65% in size
# Cytochrome P450 3A4 (Homo sapiens), sequence (P08684 whole entry, looked up): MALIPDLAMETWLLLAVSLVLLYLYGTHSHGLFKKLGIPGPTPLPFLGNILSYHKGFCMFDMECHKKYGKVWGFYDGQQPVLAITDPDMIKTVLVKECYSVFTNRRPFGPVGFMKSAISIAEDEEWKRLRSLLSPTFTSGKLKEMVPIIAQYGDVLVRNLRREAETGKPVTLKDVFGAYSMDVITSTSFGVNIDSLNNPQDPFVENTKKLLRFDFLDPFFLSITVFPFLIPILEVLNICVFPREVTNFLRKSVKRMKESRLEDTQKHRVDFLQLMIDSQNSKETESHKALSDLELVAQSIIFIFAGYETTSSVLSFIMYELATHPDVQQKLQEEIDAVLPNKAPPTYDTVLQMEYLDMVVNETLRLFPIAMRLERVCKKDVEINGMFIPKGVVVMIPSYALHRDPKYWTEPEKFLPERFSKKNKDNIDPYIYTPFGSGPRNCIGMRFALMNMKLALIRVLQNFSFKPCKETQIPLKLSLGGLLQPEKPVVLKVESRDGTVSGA
# Procedure, shortened: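 Quantitative HTS format: compounds preincubated with 20nM human CYP3A4 and Luciferin-PPXE substrate at KM, reaction started by NADPH regeneration, stopped after 60 min, luciferase luminescence read 20 min later.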
# [7] = qHTS for Inhibitors of Plasmodium falciparum (GB4) proliferation (AID 504315); further: nearly all actives have a fitted effect of over 50% in size; further: potency means the concentration at half of the fitted maximal effect
# Procedure, shortened: as §1
Structure (SMILES),Potency [1],Potency [2],Potency [3],Potency [4],Potency [5],"activity change, positive = activation [6]",Potency [7]
C=CC[C@@](C(C)=O)(C(=O)OC)[C@@H](NC(=O)OC)c1ccccc1,inactive,inactive,inactive,inactive,inactive,,
CCOC(=O)CN1C(=O)NC(c2ccc(Br)cc2)C(C(C)=O)=C1C (stereo not drawn),inactive,,inactive,inactive,inactive,,
C=C(C)C(=O)OC[C@H]1CN2[C@H](c3ccc(Br)cc3)[C@H](C)CC[C@H]2C(=O)O1,inactive,inactive,,1510 nM (active),inactive,,
CCN1C(=O)[C@@H]2[C@H]3[C@H](O)[C@H](O)CC(=NOC[C@@H](O)[C@H]4O[C@@H]5OC(C)(C)O[C@H]5[C@@H]4O)[C@@H]3CC[C@H]2C1=O,inactive,inactive,,inactive,inactive,,
C=CC[C@@H]1C=C[C@H](ON=C2c3cc(OC)ccc3O[C@H](c3cccc(OC)c3)[C@@H]2O)[C@H](CO)O1,inactive,,inactive,inactive,inactive,,
Cc1ccc2[nH]c3nc(CCCn4ccnc4-c4ccccc4)nnc3c2c1,,,,,,-50.4% [at 11.4 µM],
COC(=O)[C@]1(CC=Cc2ccccc2)C=C[C@@H](C)[C@H](c2ccccc2Br)N1C(=O)C(F)(F)F,,,,,,,1690 nM (active)
Cc1cc2c(c(=O)n1Cc1ccccc1)[C@H]1O[C@](CCCCN3C(=O)c4ccccc4C3=O)(Cc3ccccc31)O2,,1690 nM (active),1690 nM (active),1350 nM (active),inactive,,1900 nM (active)
CCOC(=O)CN1C(=O)NC(CCc2ccccc2)C(C(=O)OC)=C1C (stereo not drawn),,inactive,inactive,inactive,inactive,,inactive
COc1cc2c(c(OC)c1OC)CC(C)=C(C)CC2NC(=O)C(F)(F)F (stereo not drawn),,inactive,inactive,inactive,inactive,,inactive
COCCN1C(=O)NC(CCc2ccccc2)C(C(=O)OC)=C1C (stereo not drawn),,inactive,inactive,inactive,inactive,,inactive
O=P1(O)Oc2c(c(-c3ccccc3)cc3ccccc23)-c2c(-c3ccccc3)cc3ccccc3c2O1,,inactive,inactive,inactive,inactive,,inactive
C=COC[C@@H]1CN2[C@H](c3ccc(Br)cc3)[C@H](C)CC[C@H]2C(=O)O1,,inactive,inactive,inactive,inactive,,inactive

# Source: PubChem BioAssay (NCATS)
